# Results reported in PubChem BioAssay (EPA / NIEHS).
# Calls of active or inactive are those of the source. Rule for the calls: active = hit-call score of the fitted dose curve at least 0.9, where 1 is the maximum; inactive = score below 0.9.
# Read-out: solute carrier (SLC10A1), SLC10A1 (gene 6554)
# Assay: LTEA_HepaRG_SLC10A1: Life Technologies and Expression Analysis (LTEA) Assay for solute carrier (SLC10A1) using HepaRG (AID 2283657)
# Conditions: mRNA level, 48 h; actives raise or lower the signal
# Description: LTEA_HepaRG is a cell based, multiplexed-readout assay that uses HepaRG, a human liver cell line, with measurements taken at 48 hours after chemical dosing on a 96-well plate.LTEA_HepaRG_SLC10A1 is one of 102 assay component(s) measured in the LTEA HepaRG cell culture assay. It is a marker of NR mediated transport.Data from the assay component LTEA_HepaRG_SLC10A1 was analyzed into 1 endpoint. This assay endpoint, LTEA_HepaRG_SLC10A1, was analyzed with bidirectional fitting relative to DMSO as the negative control and baseline of activity. Using a type of inducible reporter, measures of mRNA induction for gain or loss-of-signal activity can be used to understand regulation of transcription factor activity. To generalize the intended target to other relatable targets, this assay endpoint is annotated to the transporter intended target family, where the subfamily is sodium/bile acid cotransporter.
# A total of 1060 chemcials from the ToxCast library were tested in eight-point concentration-response experiments. Cell culture and cytotoxicity assays were conducted at Thermo Fisher Scientific's Custom Services facility (Madison, WI). A single lot of human HepaRG cells (Thermo Fisher Scientific, Frederick, MD) was used for the cell culture experiments. 96-well format collagen type I coated plates of human HepaRG cells were prepared using established methods. Briefly, cryopreserved HepaRG cells were thawed, plated at a density of approximately 100,000 cells/well in HepaRG Thaw, Plate, and General Purpose media (HPRG770, Thermo Fisher Scientific), and incubated for 48 hours. 0.5% DMSO was selected as vehicle control to balance the requisite need of DMSO in HepaRG cultures to maintain differentiation (for example, baseline metabolism, proportions of hepatocytes vs. cholangiocytes), while enabling further hepatic receptor pathway activation (for example, PXR and CAR) in response to chemical exposure. 48 hours after plating, the culture medium was replaced with HepaRG Serum-Free Incudtion Media. Cells were exposed to each test chemical in duplicate and maintained in CO2 incubators for another 48 hours. Chemical plates were thawed to room temperature and 200x concentrations of treatment groups were prepared. 8-point conentration-reponse curves were made with the highest exposure at 100 uM, followed by half-log dilutions, all in 0.5% DMSO. Each test plate contained variouse controls, induction positive controls (1mM phenobarbital), cytotoxicity positive controls ([…] aflatoxin B1), vehicle controls (0.5% DMSO), and total lysis controls (0.5% DMSO). Cell morphology images were taken using an Essen IncuCyte FLR automated microscope, with six 96-well plates imaged in about 24 minutes. Images were captured and exported and JPEG files. Spent culture media was transfered to black-well plates for the LDH assay, and remaining media was sorted at -80 C for later use. Cells were treated with RLT buffer and frozen until shipped for gene expression analysis. Total RNA was isolated from the cell suspension in 75 uL of Buffer RLT (Qiagen, Germantown, MD 20874) by Quintiles/Expression Analysis (Durham, NC) using a custom isolation procedure. Total RNA from each plate well was transferred to a preamplification plate. Fluidigm's 96.96 Dynamic ArrayTM (Fluidigm, Amsterdam, the Netherlands) technology was used for gene expression analyses by quantitative reverse transcription polymerase chain reaction (qRT-PCR, performed by Quintiles/Expression Analysis, Durham, NC)89. Standard TaqManTM Assays (Applied Biosystems/ThermoFisher Scientific, Foster City, CA) were used to assess the expression of 93 genes selected based on their selectivity and sensitivity to important hepatic receptors known to be modulated by environmental chemicals; importance in human hepatocyte functionality; and hepatotoxicity. […]
SMILES,AC50,outcome
CCOP(=S)(OCC)Oc1ccc2c(C)c(Cl)c(=O)oc2c1,70.7 µM (active),–
CCCCN(CC)c1c([N+](=O)[O-])cc(C(F)(F)F)cc1[N+](=O)[O-],–,inactive
CC1(C(=O)Nc2ccc(O)c(Cl)c2Cl)CCCCC1,–,inactive
CCOP(=S)(Oc1cnc(C(C)(C)C)nc1)OC(C)C (stereo not given),16.5 µM (active),–
CC[C@H](C)[C@H]1O[C@]2(C=C[C@@H]1C)C[C@@H]1C[C@@H](C/C=C(\C)[C@@H](O[C@H]3C[C@H](OC)[C@@H](O[C@H]4C[C@H](OC)[C@@H](NC)[C@H](C)O4)[C@H](C)O3)[C@@H](C)/C=C/C=C3\CO[C@@H]4[C@H](O)C(C)=C[C@@H](C(=O)O1)[C@]34O)O2,5 µM (active),–
CNC(=O)Oc1cccc2c1OC(C)(C)O2,–,inactive
CCOC(=O)CC(SP(=O)(OC)OC)C(=O)OCC (stereo not given),10.1 µM (active),–
CC(COc1ccc(Oc2ccccc2)cc1)Oc1ccccn1 (stereo not given),27.9 µM (active),–
CCc1cccc(CC)c1N(COC)C(=O)CCl,–,inactive
CSc1nc(NC(C)C)nc(NC(C)C)n1,61.6 µM (active),–
